{"source": "paper PMC7862700", "about": "“An all-to-all approach to the identification of sequence-specific readers for epigenetic DNA modifications on cytosine”", "assay_in_all_cases": "DAPPL (digital affinity profiling via proximity ligation, sequencing); 10 mM Tris-HCl pH 7.5, 50 mM NaCl, 1 mM DTT, 4% glycerol, room temperature, 30 min; GST-TFs on glutathione beads, 16-mer random dsDNA library, 0.1% formaldehyde crosslink after washing; high values mean tight binding", "key": {"[1]": {"biological_target": "T1, FEV (Homo sapiens, UniProt Q99581 1-238)", "T1 sequence": "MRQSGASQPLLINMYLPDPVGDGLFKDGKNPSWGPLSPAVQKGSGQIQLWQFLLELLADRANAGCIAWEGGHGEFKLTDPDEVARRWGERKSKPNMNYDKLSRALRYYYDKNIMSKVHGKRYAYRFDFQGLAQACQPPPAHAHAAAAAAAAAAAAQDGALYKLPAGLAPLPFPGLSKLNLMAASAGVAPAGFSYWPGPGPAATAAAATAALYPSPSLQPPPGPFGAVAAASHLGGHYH", "settings": "protein: recombinant; tags: N-terminal GST; dsDNA, one strand shown", "how_it_was_run": "(§1)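 Yeast served to express human transcription factors as GST fusions, which were then captured on glutathione beads and labelled with DNA barcodes. Pooled with a tag-only sample, they were incubated with 200 nmole of a 16-mer random double-stranded DNA library for 30 min at room temperature in Tris/NaCl/DTT/glycerol buffer, washed, crosslinked with 0.1% formaldehyde, ligated by proximity, amplified by PCR and sequenced. Dividing each hexamer's read frequency for a factor by its frequency for the tag-only sample gives the binding signal.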"}, "[2]": {"biological_target": "ETV5 (Homo sapiens, UniProt P41161 1-510)", "sequence (P41161 whole entry)": "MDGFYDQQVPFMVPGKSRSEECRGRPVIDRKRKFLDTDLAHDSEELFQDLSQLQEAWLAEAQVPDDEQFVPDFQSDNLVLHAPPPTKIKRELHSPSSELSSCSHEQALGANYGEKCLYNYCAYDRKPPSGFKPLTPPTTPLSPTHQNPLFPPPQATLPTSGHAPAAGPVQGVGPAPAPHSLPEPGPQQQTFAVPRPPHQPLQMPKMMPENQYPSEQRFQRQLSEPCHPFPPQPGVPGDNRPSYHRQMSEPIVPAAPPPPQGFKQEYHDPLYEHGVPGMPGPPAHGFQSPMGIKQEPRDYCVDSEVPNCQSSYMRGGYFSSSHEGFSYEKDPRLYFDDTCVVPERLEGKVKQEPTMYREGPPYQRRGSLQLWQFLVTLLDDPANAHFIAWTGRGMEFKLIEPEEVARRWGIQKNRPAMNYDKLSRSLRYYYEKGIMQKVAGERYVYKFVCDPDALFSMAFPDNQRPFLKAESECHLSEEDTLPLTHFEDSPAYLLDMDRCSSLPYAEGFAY", "settings": "protein: recombinant; tags: N-terminal GST; dsDNA, one strand shown", "how_it_was_run": "as §1"}, "[3]": {"biological_target": "HSF1 (Homo sapiens, UniProt Q00613 1-529)", "sequence (Q00613 whole entry)": "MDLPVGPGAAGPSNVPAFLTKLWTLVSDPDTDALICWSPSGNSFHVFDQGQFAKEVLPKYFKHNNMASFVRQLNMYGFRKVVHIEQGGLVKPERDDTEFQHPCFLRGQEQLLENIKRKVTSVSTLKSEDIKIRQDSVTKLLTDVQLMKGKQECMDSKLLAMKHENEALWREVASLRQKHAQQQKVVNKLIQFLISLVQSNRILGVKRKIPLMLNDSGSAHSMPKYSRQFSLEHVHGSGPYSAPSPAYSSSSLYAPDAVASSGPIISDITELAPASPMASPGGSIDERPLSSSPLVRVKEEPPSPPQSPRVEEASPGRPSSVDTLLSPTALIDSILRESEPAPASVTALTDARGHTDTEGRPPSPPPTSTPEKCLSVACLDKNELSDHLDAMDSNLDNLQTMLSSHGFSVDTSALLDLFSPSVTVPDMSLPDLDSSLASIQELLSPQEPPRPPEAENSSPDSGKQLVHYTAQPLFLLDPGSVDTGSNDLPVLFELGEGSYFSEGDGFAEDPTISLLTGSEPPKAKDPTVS", "settings": "protein: recombinant; tags: N-terminal GST; chain copies: 3; dsDNA, one strand shown", "how_it_was_run": "as §1"}, "[4]": {"biological_target": "T2, SPIC (Homo sapiens, UniProt Q8N5J4 1-248)", "T2 sequence": "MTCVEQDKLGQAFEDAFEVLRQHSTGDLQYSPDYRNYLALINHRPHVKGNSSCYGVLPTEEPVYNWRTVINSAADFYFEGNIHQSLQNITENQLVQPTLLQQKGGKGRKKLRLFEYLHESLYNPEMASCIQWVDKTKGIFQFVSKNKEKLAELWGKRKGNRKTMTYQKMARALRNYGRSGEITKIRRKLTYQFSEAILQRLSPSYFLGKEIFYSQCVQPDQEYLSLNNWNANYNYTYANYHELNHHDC", "settings": "protein: recombinant; tags: N-terminal GST; dsDNA, one strand shown", "how_it_was_run": "as §1"}, "[5]": {"biological_target": "ELF4 (Homo sapiens, UniProt Q99607 1-663)", "sequence (Q99607 whole entry)": "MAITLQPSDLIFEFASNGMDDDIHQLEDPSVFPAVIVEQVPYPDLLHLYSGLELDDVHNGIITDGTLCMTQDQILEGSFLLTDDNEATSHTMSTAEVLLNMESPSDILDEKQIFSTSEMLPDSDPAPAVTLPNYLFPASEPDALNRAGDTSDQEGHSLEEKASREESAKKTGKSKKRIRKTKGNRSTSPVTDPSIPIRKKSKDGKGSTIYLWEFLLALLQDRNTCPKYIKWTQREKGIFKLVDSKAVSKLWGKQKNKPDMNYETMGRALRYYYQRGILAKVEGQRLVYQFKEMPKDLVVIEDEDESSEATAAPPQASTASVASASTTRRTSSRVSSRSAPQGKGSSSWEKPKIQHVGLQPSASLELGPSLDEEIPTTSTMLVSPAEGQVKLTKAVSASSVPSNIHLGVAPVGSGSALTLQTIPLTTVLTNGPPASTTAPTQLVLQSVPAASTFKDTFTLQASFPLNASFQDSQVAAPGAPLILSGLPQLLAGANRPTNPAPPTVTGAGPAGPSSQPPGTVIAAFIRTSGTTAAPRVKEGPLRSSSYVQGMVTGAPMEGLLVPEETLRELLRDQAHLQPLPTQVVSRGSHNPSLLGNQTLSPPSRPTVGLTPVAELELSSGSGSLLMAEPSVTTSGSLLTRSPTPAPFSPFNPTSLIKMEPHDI", "settings": "protein: recombinant; tags: N-terminal GST; dsDNA, one strand shown", "how_it_was_run": "as §1"}, "[6]": {"biological_target": "T3, ELK4 (Homo sapiens, UniProt P28324-2 1-405)", "T3 sequence": "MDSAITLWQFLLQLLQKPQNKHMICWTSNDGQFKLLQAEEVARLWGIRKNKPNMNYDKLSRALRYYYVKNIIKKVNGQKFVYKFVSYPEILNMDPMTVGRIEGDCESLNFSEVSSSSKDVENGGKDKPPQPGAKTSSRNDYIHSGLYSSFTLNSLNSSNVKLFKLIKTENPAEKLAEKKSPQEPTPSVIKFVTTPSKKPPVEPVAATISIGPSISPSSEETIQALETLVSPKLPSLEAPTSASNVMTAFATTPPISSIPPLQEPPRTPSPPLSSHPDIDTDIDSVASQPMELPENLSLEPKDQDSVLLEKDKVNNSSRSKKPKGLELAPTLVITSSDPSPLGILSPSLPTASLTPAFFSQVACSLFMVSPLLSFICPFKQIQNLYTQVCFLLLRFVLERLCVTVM", "settings": "protein: recombinant; tags: N-terminal GST; dsDNA, one strand shown", "how_it_was_run": "as §1"}, "[7]": {"biological_target": "T4, ETV2 (Homo sapiens, UniProt O00321 1-342)", "T4 sequence": "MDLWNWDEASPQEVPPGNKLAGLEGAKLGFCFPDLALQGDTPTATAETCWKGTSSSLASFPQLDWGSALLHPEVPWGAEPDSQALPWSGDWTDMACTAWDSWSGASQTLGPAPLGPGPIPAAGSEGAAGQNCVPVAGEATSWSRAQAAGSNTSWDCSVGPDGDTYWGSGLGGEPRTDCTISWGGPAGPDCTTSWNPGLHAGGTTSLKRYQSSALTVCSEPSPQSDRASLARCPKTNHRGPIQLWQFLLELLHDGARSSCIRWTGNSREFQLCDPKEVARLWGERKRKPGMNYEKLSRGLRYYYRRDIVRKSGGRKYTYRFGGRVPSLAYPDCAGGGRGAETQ", "settings": "protein: recombinant; tags: N-terminal GST; dsDNA, one strand shown", "how_it_was_run": "as §1"}, "[8]": {"biological_target": "T5, ELF3 (Homo sapiens, UniProt P78545 1-371)", "T5 sequence": "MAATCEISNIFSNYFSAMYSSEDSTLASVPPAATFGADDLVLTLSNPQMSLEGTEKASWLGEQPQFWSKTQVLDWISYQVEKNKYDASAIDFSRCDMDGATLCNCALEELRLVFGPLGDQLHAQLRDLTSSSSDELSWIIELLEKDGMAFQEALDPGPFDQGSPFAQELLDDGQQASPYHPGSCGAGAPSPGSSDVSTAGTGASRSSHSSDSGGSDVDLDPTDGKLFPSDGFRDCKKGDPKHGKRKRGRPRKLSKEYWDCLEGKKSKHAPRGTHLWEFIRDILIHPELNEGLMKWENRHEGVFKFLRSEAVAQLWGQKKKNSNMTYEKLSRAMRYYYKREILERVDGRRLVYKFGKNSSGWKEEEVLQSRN", "settings": "protein: recombinant; tags: N-terminal GST; dsDNA, one strand shown", "how_it_was_run": "as §1"}, "[9]": {"biological_target": "CRX (Homo sapiens, UniProt O43186 1-299)", "sequence (O43186 whole entry)": "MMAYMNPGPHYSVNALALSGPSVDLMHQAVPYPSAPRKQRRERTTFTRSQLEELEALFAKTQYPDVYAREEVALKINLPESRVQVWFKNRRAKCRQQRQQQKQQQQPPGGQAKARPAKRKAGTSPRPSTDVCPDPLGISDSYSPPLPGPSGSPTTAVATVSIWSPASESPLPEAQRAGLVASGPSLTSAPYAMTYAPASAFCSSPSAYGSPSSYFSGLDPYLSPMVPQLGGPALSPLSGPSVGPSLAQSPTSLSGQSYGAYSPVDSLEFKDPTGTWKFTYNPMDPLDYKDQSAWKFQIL", "settings": "protein: recombinant; tags: N-terminal GST; dsDNA, one strand shown", "how_it_was_run": "as §1"}, "[10]": {"biological_target": "ETV1 (Homo sapiens, UniProt P50549 1-477)", "sequence (P50549 whole entry)": "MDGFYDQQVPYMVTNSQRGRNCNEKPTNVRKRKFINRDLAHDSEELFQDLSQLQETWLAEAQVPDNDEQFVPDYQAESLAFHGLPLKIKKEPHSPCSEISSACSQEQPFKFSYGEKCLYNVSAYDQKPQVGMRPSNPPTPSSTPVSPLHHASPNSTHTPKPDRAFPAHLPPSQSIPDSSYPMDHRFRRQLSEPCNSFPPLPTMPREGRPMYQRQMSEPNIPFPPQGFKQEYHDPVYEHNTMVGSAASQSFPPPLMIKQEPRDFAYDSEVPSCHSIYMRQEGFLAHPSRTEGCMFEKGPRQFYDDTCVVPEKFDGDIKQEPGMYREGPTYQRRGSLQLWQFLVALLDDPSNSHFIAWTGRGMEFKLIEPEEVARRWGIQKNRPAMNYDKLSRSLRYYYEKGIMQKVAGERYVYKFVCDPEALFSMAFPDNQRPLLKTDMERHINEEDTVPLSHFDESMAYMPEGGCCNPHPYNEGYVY", "settings": "protein: recombinant; tags: N-terminal GST; dsDNA, one strand shown", "how_it_was_run": "as §1"}}}
{"sequence": "ATGTTT", "values": [{"measurement": "binding signal", "setting": "[1]", "value": "1.36 fold enrichment (6-mer frequency, TF over GST control)"}, {"measurement": "binding signal", "setting": "[2]", "value": "1.4 fold enrichment (6-mer frequency, TF over GST control)"}, {"measurement": "binding signal", "setting": "[3]", "value": "1.32 fold enrichment (6-mer frequency, TF over GST control)"}, {"measurement": "binding signal", "setting": "[4]", "value": "1.27 fold enrichment (6-mer frequency, TF over GST control)"}, {"measurement": "binding signal", "setting": "[5]", "value": "1.3 fold enrichment (6-mer frequency, TF over GST control)"}, {"measurement": "binding signal", "setting": "[6]", "value": "1.37 fold enrichment (6-mer frequency, TF over GST control)"}, {"measurement": "binding signal", "setting": "[7]", "value": "1.41 fold enrichment (6-mer frequency, TF over GST control)"}, {"measurement": "binding signal", "setting": "[8]", "value": "1.34 fold enrichment (6-mer frequency, TF over GST control)"}, {"measurement": "binding signal", "setting": "[9]", "value": "1.26 fold enrichment (6-mer frequency, TF over GST control)"}, {"measurement": "binding signal", "setting": "[10]", "value": "1.26 fold enrichment (6-mer frequency, TF over GST control)"}]}
